The record followed here is PubChem BioAssay (NCI).

The panel holds about 83,000 compounds, 20% with a hit somewhere; the sample as a whole holds those more often.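 Single-dose data. Exposure time 48 hours. Values below 10 considered active.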 Values without a mark were called inactive. Active and inactive are the calls of the source.

Some test systems named below: HCT-15 colon; HT29 colon; SNB-75 CNS; SNB-19 CNS; U251 CNS; PC-3 prostate; SK-MEL-5 melanoma; UACC-62 melanoma; LOX IMVI melanoma; SK-MEL-28 melanoma.
Holding throughout (assay): NCI-60 one-dose screen, 48 h (100 = growth as untreated, 0 = no growth, -100 = all killed)
Details in all cases: 10 µM unless noted

`CC1(C)N=C(N)N=C(N)N1c1ccc(OCC(=O)Nc2ccccc2)c(Cl)c1`: the growth in the assay on HCT-15 colon is 96.7%; in the assay with HT29 colon, 17.6%; in the assay with SNB-75 CNS, 82.3%; in the assay on SNB-19 CNS, 49.4%; in the assay with U251 CNS it was 41%; with PC-3 prostate, 14.8%. Besides, the growth with SK-MEL-5 melanoma was 26.6%; in the assay on UACC-62 melanoma it was 18.2%; in the assay on LOX IMVI melanoma, 22.4%; in the assay on SK-MEL-28 melanoma it was 76.3%.
On to `O=[N+]([O-])c1cccc(C(c2ccccc2)c2ccccc2)c1`, for which the growth in the assay on HCT-15 colon was 95.3%; in the assay with HT29 colon, 79.8%; in the assay on SNB-75 CNS it was 86.4%; with SNB-19 CNS it was 97.3%; in the assay on U251 CNS it was 90.9%; in the assay with PC-3 prostate it was 70.4%. For the same compound, the growth is 101% in the assay on SK-MEL-5 melanoma, 86.7% in the assay with UACC-62 melanoma, 87.3% in the assay on LOX IMVI melanoma and 107% in the assay on SK-MEL-28 melanoma.
For the compound `O=C1/C(=C/c2cccc3cnccc23)Cc2cc(F)ccc21`, the growth was 87.1% in the assay on HCT-15 colon; 94.6% in the assay on HT29 colon; 107% in the assay with SNB-75 CNS; 102% with SNB-19 CNS; 95.8% with U251 CNS; 79.2% in the assay on PC-3 prostate. The growth was 89.9% with SK-MEL-5 melanoma, 86.3% in the assay with UACC-62 melanoma, 93% with LOX IMVI melanoma and 109% in the assay on SK-MEL-28 melanoma.
As to `CCCCCC/C=N/Nc1ccc([N+](=O)[O-])cn1`, the growth was 102% in the assay on HCT-15 colon; 81.5% with HT29 colon; 105% in the assay with SNB-75 CNS; 108% with SNB-19 CNS; 110% in the assay on U251 CNS; 93.2% in the assay with PC-3 prostate. The growth is 113% with SK-MEL-5 melanoma, 102% in the assay on UACC-62 melanoma, 83.2% with LOX IMVI melanoma and 109% in the assay on SK-MEL-28 melanoma.
`c1ccc(-c2nc3sc(C(c4ccccc4)c4ccccc4)nn3c2-c2ccccc2)cc1`: the growth was 87.9% in the assay with HCT-15 colon; 94.9% in the assay on HT29 colon; 85% with SNB-75 CNS; 109% in the assay on SNB-19 CNS; 102% with U251 CNS; 78.7% in the assay on PC-3 prostate. The growth with SK-MEL-5 melanoma is 109%; in the assay with UACC-62 melanoma it was 89%; with LOX IMVI melanoma it was 89.4%; in the assay with SK-MEL-28 melanoma it was 102%.
For `CCc1c(C)c2cc(-n3c(-c4ccc(OC)cc4)csc3=N)c(O)c(C)c2oc1=O`, the growth in the assay with HCT-15 colon was 9.38% (active); with HT29 colon, 5.28% (active); with SNB-75 CNS, -2.92% (active); in the assay on SNB-19 CNS it was 21.7%; in the assay on U251 CNS it was 10.8%; in the assay with PC-3 prostate it was 12.9%. The growth in the assay on SK-MEL-5 melanoma is 4.4% (active); in the assay with UACC-62 melanoma, 2% (active); in the assay on LOX IMVI melanoma it was 5.9% (active); in the assay with SK-MEL-28 melanoma it was 28.6%.
Take `COc1ccc(-c2nn(-c3ccc(NC(=O)Nc4ccc(Cl)c(Cl)c4)cc3)cc2-c2ccncc2)cc1Cl`: the growth in the assay with HCT-15 colon was 7.56% (active); in the assay with HT29 colon, 6.65% (active); with SNB-75 CNS it was 46.8%; in the assay on SNB-19 CNS, 34.4%; in the assay on U251 CNS it was 0.654% (active); in the assay with PC-3 prostate, 11.3%. Moreover, the growth in the assay with SK-MEL-5 melanoma is -27.5% (active); in the assay on UACC-62 melanoma, 9.56% (active); in the assay with LOX IMVI melanoma it was -0.494% (active); in the assay with SK-MEL-28 melanoma it was 28.4%.
Regarding `COc1ccc(-c2cnc(-c3ccc(F)cc3)[nH]2)cc1`, the growth in the assay on HCT-15 colon was 53.2%; with HT29 colon, 16.4%; in the assay with SNB-75 CNS it was 98.6%; in the assay on SNB-19 CNS it was 98.5%; with PC-3 prostate, 73.7%; in the assay with SK-MEL-5 melanoma, 101%. The growth was 82.2% in the assay on UACC-62 melanoma, 6.54% (active) in the assay with LOX IMVI melanoma and 110% in the assay on SK-MEL-28 melanoma.
Regarding `c1ccc2nc(Cn3cc[n+](Cc4ccc5ccccc5n4)c3)ccc2c1`, the growth is 102% with HCT-15 colon; 41.9% with HT29 colon; 70.7% in the assay on SNB-75 CNS; 47.7% in the assay with SNB-19 CNS; 44.2% in the assay with U251 CNS; 42.6% in the assay on PC-3 prostate. The growth is 16.9% in the assay on SK-MEL-5 melanoma, 54.6% with UACC-62 melanoma, 75.4% with LOX IMVI melanoma and 63.8% in the assay with SK-MEL-28 melanoma.
As to `CCCc1nn2c(CCC(=O)c3nc4ccc([N+](=O)[O-])cc4[nH]3)nnc2s1`, the growth was 100% in the assay with HCT-15 colon; 106% with HT29 colon; 97.2% in the assay with SNB-75 CNS; 109% in the assay with SNB-19 CNS; 108% with U251 CNS; 100% in the assay with PC-3 prostate. The growth was 119% in the assay on SK-MEL-5 melanoma, 98.7% in the assay on UACC-62 melanoma, 95.5% in the assay with LOX IMVI melanoma and 103% in the assay on SK-MEL-28 melanoma.
With `O=C(COc1ccc(Cl)cc1Cl)N1N=C(c2ccc(Cl)cc2Cl)CC1(O)c1cc(F)c(Cl)cc1Cl` (centres undefined), the growth is 158% with HCT-15 colon; 116% with HT29 colon; 108% in the assay with SNB-75 CNS; 88% in the assay on SNB-19 CNS; 131% in the assay on U251 CNS; 102% with PC-3 prostate. In addition, the growth with SK-MEL-5 melanoma is 80.8%; with UACC-62 melanoma it was 156%; in the assay on LOX IMVI melanoma, 128%; with SK-MEL-28 melanoma it was 141%.
Take `O=C(CSc1nnc(-c2ccccc2)o1)Nc1ccc(C(=O)/C=C/c2ccccc2)cc1`: the growth in the assay with HCT-15 colon is 25.8%; in the assay on HT29 colon, 32.4%; in the assay with SNB-75 CNS, 33.5%; with SNB-19 CNS, 64.9%; with U251 CNS it was 44.1%; with PC-3 prostate, 77%. Further, the growth is 78.9% in the assay with SK-MEL-5 melanoma, 82.3% in the assay with UACC-62 melanoma, 24.4% in the assay with LOX IMVI melanoma and 97% in the assay with SK-MEL-28 melanoma.
With `O=C(O)c1cccc2oc(-c3ccccc3O)nc12`, the growth in the assay on HCT-15 colon was 34.1%; with HT29 colon it was 36.1%; in the assay on SNB-75 CNS, 74.7%; in the assay with SNB-19 CNS, 67.8%; with U251 CNS it was 45.6%; in the assay with PC-3 prostate, 47.8%. The growth in the assay with SK-MEL-5 melanoma was 58.1%; with UACC-62 melanoma it was 65%; in the assay with LOX IMVI melanoma it was 4.75% (active); in the assay on SK-MEL-28 melanoma it was 77.9%.
For `Nn1c(SCC(=O)Nc2cc(Cl)c(Cl)cc2Cl)nnc1-c1cc(F)c(Cl)cc1Cl`, the growth was 150% in the assay with HCT-15 colon; 110% in the assay on HT29 colon; 106% in the assay on SNB-75 CNS; 102% with SNB-19 CNS; 114% in the assay with U251 CNS; 97.8% in the assay on PC-3 prostate. The growth in the assay with SK-MEL-5 melanoma is 78.4%; in the assay on UACC-62 melanoma it was 146%; in the assay with LOX IMVI melanoma, 129%; with SK-MEL-28 melanoma, 135%.
